# According to PubChem BioAssay (Tox21):
# Several values for one entry are separate records, joined by “and”; a condition that tells them apart may be missing. Equal entries are not always repeated. Results filed as inconclusive are left out. Where a call stands in place of a potency, no number is given. Unmarked numbers belong to inactive results. Activity calls are given as the source filed them. The call rests on the fitted dose curve; in most records, active means well fitted cell-killing curve with a large enough effect in the repeat runs; inconclusive means weak or mixed curves, or effect the other way; inactive means flat fitted curve, though single readings scatter.
# Test: qHTS assay to identify small molecule agonists of the constitutive androstane receptor (CAR) signaling pathway - cell viability counter screen (AID 1224836); further: nearly all actives have a fitted effect of over 45% in size
# Conditions: HepG2-CYP2B6-hCAR viability, CellTiter-Fluor, 23 h, PK11195 added to every well; series mostly up to 92.4 µM; viability change, negative = cytotoxic: at the top concentration
# Excerpt: U.S. Tox21 Program National Center for Advancing Translational Sciences [NCATS] NIH Chemical Genomics Center [NCGC] U.S. Environmental Protection Agency [EPA] National Institutes of Environmental Health Sciences [NIEHS] National Toxicology Program [NTP] U.S. Food and Drug Administration [FDA] Tox21 Assay Overview: The constitutive androstane receptor (CAR) is a nuclear receptor which regulates multiple drug metabolizing enzymes (DMEs) and transporters. Activating CAR will generally increase the transcription and subsequent translation of CYP2B6 and CYP3A4. These two DMEs represent about 50% of the drug metabolizing potential in the body. […] Recently, there have also been studies performed indicating CARs role in energy metabolism and cancer therapy. Therefore, inducing CARs activity could have a potential effect on diabetes and cancer. Identifying environmental toxins and compounds which modulate CAR, through the use of the Tox21 10K compound collection, will be an important step in determining the toxicity and potential therapeutic effects these factors will have on the human body. To differentiate true CAR agonists from cytotoxic substances, the assay is multiplexed with a cell viability assay.
# Tox21 Assay Protocol Summary: A double-stable (hCAR and CYP2B6-2.2kb) transfected cell line, derived from human hepatoma (HepG2) cells, was utilized for the duration of the quantitative high-throughput screens. The HepG2-CYP2B6-hCAR cells were dispensed at 2500 cells/4 uL/well in 1536-well white solid bottom plates using a Multidrop Combi. After the assay plates were incubated at 37 C/5% CO2 for 4 hrs, 23 nL of compounds at 15 concentrations (from 5-48 columns) or positive control (from 1 to 4 columns) were transferred to the assay plates using a Pintool station. One uL of PK11195 (final concentration = 0.75 uM) was added, using a Flying Reagent Dispenser, inside each well. After a 23 hr incubation period at 37 C/5% CO2, 1 uL of CellTiter-Fluor reagent was added into each well of the assay plates using a Flying Reagent Dispenser. The fluorescence intensity in the plates was then measured using a ViewLux plate reader.
# Potency means the concentration at half of the fitted maximal effect.
Compound,Potency,"viability change, negative = cytotoxic"
CS(=O)(=O)NC(=O)c1cc(Oc2ccc(C(F)(F)F)cc2Cl)ccc1[N+](=O)[O-],inactive,
O=C1C(Cl)=C(Cl)C(=O)c2ccccc21,,2.16%
CCC1(c2ccc(N)cc2)CCC(=O)NC1=O (stereo not given),inactive,
N#Cc1cccnc1,inactive,
COc1ccc(O)c(C(C)(C)C)c1,inactive,
O=C1Nc2ccc(Cl)cc2C(c2ccccc2)=NC1O (stereo not given),inactive,
N#CCCCCC#N,inactive,
CCCCCCCC[N+](C)(CCCCCCCC)CCCCCCCC,17.2 µM (active) and 7.7 µM (active) and 48.6 µM (active),
[Cl-].[Cl-].[Cl-].[Fe+3],inactive,
CCOP(=S)(OCC)SCn1c(=O)oc2cc(Cl)ccc21,inactive,
CC1=C(C(=O)Nc2ccccc2)SCCO1,inactive,
O=C(O)CF,inactive,
CC(C)(c1ccccc1)c1ccc(O)cc1,,-20.6%
CCCCSP(=O)(SCCCC)SCCCC,inactive,
CCOS(=O)(=O)OCC,,8.13%
CNC(=O)CSP(=S)(OC)OC,inactive,
O=NN(c1ccccc1)c1ccccc1,inactive,
CC(C)(O)C#N,inactive,
CC1CC(=O)O1 (stereo not given),inactive,
Cc1cccc(N=Nc2ccc(N(C)C)cc2)c1,78.3 µM (active),

Compound,Potency,"viability change, negative = cytotoxic"
CC(C)=CC1C(C(=O)OCc2cccc(Oc3ccccc3)c2)C1(C)C (stereo not given),inactive,
O=C1CCCO1,inactive,
NC(=O)CN1CCCC1=O,inactive,
O=P(OCCCl)(OCCCl)OCCCl,inactive,
COc1ccc(C=O)cc1OC,inactive,
CNC(=O)Oc1cccc2c1OC(C)(C)C2,inactive,
CC(C)=CC1C(C(=O)OCN2C(=O)C3=C(CCCC3)C2=O)C1(C)C (stereo not given),inactive,
CNC(=S)S,inactive,
CCNc1nc(Cl)nc(NC(C)(C)C#N)n1,inactive,
CCCCCCCCCC(CC)c1ccc(S(=O)(=O)O)cc1 (stereo not given),inactive,
CCCCCCCCCCCCCl,inactive,
CCCCOC(=O)COC(=O)c1ccccc1C(=O)OCCCC,inactive,
CCC[CH2][Sn]([Cl])([Cl])[CH2]CCC,0.874 µM (active),
N#CC(c1ccccc1)c1ccccc1,inactive,
CC(C)(C#N)N=NC(C)(C)C#N,inactive,
Cc1cc(Cl)ccc1N=CN(C)C,inactive,
CCN(CC)C(=O)C(C)Oc1cccc2ccccc12 (stereo not given),inactive,
C[C@]12CC[C@H]3[C@@H](CCC4=CC(=O)CC[C@@H]43)[C@@H]1CC[C@@H]2O,inactive,
C=CC(=O)OCC(CC)(COC(=O)C=C)COC(=O)C=C,35.3 µM (active) and 30.6 µM (active),
N#Cc1c(Cl)c(Cl)c(Cl)c(C#N)c1Cl,26.8 µM (active) and 24.3 µM (active),
